Hits are enriched below; roughly 5.4% of the tested compounds scored in any of these assays.
beta cell repl: induces beta-cell replication in MIN6 cells; proliferation, % at 10 µM; 330,000 tested, 0.29% active; MIN6 cells proliferation, ATPlite luminescence, 48 h; cells starved in 0.2% serum; 100% = growth in 10% serum; AID 2380;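 active = compounds whose signal lies at least 3.5 SD above the mean of all wells on their plate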
PfM18AAP inh-1: blocks P. falciparum M18 aspartyl aminopeptidase; inhibition, % at 7.35 µM; AID 1822; 290,000 tested, 1.2% active; recombinant PfM18AAP, H-Glu-NHMec fluorogenic cleavage;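 active = inhibition above the campaign mean inhibition over all tested compounds plus 3 SD, cut at about 28% in these data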
Exocytosis inh: lytic granule exocytosis inhibition; TALL-104 LAMP-1 surface exposure, flow cytometry; cells stimulated with thapsigargin and PMA; inhibition, % at 10 µM; 360,000 tested, 0.66% active; AID 651702;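 active = inhibition above about 55%, limit read from the data; inconclusive = no clear call, values can overlap the other calls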
ALR H2O2 inh: inhibitors of human sulfhydryl oxidase ALR. purified ALR, DTT oxidation, H2O2 HRP-luminol luminescence. inhibition, % (test concentration not listed). 290,000 tested, 3.8% active. AID 485317;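 active = mean replicate inhibition above about 79%, with every replicate also reaching it, limit read from the data; inconclusive = only one of the two criteria met; inactive = mean below limit and not every replicate reaching it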
JMJD2C inh: inhibitors of human GASC-1 (JMJD2C) demethylase. Q9H3R0. GST-JMJD2C(1-420) H3K9me3 demethylation, DELFIA europium. inhibition, % at 2.35 µM. 330,000 tested, 0.069% active. AID 2099;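 active = more than half of a compound's replicate wells show inhibition beyond 50%, single wells judged on their own value; inconclusive = some, but no more than half, of replicates pass 50% inhibition; inactive = no replicate passes 50% inhibition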;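 note: signal counts dimethyl H3K9 product captured on neutravidin plate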
Target sequence (Q9H3R0 1-420 limits assumed): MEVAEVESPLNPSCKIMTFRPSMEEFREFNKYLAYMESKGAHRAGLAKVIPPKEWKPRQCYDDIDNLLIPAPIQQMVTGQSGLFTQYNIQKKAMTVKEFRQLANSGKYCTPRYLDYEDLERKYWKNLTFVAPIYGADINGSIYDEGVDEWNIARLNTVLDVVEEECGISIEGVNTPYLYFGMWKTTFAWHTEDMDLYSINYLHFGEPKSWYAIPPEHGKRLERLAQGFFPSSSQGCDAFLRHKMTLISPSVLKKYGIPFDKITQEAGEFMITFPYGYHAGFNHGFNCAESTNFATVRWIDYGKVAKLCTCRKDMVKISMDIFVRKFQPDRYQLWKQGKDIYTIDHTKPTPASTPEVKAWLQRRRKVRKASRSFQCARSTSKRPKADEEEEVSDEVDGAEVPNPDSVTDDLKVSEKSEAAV
SMARCA2 activ: activators of SMARCA2 function; MG213 cells, MMTV-luciferase reporter, dexamethasone, overnight; 370,000 tested, 1% active; activation, % at 9.1 µM; in the data active = activation above about 7.8%
PfM18AAP inh-2: PfM18AAP inhibition, confirmation; shares compounds with PfM18AAP inh-1; recombinant PfM18AAP, H-Glu-NHMec fluorogenic cleavage; inhibition, % at 7.35 µM; 2,400 tested, 28% active; AID 2170;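 active = mean inhibition over replicate wells above the hit cutoff set for the earlier primary screen, cut at about 29% in these data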
CTSL1 counter: Cathepsin L (human) inhibition, confirmation | shares compounds with PfM18AAP inh-1 | purified cathepsin L1, Z-Leu-Arg-MCA fluorescence | inhibition, % at 5.96 µM | 2,400 tested, under 10 active;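 active = average inhibition across replicates above the hit cutoff set in the earlier primary screen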
Target sequence (P07711 whole entry, looked up): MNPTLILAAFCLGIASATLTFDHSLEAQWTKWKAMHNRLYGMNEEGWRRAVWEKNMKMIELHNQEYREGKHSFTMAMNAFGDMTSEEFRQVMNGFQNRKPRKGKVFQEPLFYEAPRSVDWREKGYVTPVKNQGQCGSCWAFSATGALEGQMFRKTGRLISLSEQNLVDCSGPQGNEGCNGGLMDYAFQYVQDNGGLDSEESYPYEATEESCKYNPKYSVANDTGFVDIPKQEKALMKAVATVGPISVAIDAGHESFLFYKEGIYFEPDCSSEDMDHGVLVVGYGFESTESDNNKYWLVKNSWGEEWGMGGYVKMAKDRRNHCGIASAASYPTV
Each line names hits and unclear results; the compound was inactive in the other large screens (follow-up assays come after a bar, where shown).

CC(=O)C1=C(C)NC(SCc2cccc([N+](=O)[O-])c2)=C(C#N)C1c1ccco1 (configuration not stated)	PfM18AAP inh-1 32 | PfM18AAP inh-2 inactive | CTSL1 counter inactive
O=C(Nn1cnnc1)c1ccc(F)cc1	PfM18AAP inh-1 32 | PfM18AAP inh-2 inactive | CTSL1 counter inactive
Cc1cccc(NC(=O)CSc2ncnc3sc4c(c23)CCCC4)c1	none (no result: beta cell repl, PfM18AAP inh-1, Exocytosis inh, ALR H2O2 inh, JMJD2C inh)
CCOc1ccccc1/C=N/Nc1nc2c(N)ncnc2n1[C@H]1O[C@@H](CO)[C@H](O)[C@@H]1O	PfM18AAP inh-1 36 | PfM18AAP inh-2 inactive | CTSL1 counter inactive
O=c1[nH]c2cc3c(cc2cc1CN(CCN1CCOCC1)C(=S)NCC1CCCO1)OCO3 (configuration not stated)	PfM18AAP inh-1 41 | PfM18AAP inh-2 inactive | CTSL1 counter inactive
CCc1cc2cccc(C)c2nc1SCC(=O)NC1CCCC1	none
NC(=O)c1cc2cc(Cl)ccc2oc1=O	none
CC(C(=O)N(C)C1CCS(=O)(=O)C1)N1C(=O)/C(=C/c2cccs2)SC1=S (configuration not stated)	none
Nc1nncn1C(=O)CCCOc1ccc(Cl)cc1Cl	PfM18AAP inh-1 47 | PfM18AAP inh-2 63 | CTSL1 counter inactive
CCN(CC)c1ccc(NC(=O)c2cc3c(C)nn(-c4ccccc4)c3s2)cc1	none (no result: beta cell repl, PfM18AAP inh-1, Exocytosis inh, ALR H2O2 inh, JMJD2C inh)
COCCN(CCOC)Cc1c(O)ccc2c1O/C(=C\c1ccco1)C2=O	PfM18AAP inh-1 38.1 | PfM18AAP inh-2 inactive | CTSL1 counter inactive
CCOC(=O)CN1NC2(CCCC(C)C2)NC1=S (configuration not stated)	PfM18AAP inh-1 43 | PfM18AAP inh-2 inactive | CTSL1 counter inactive
Cc1cccc(Oc2ccccc2N)c1	none (no result: SMARCA2 activ)
COC(=O)c1cc(C(=O)Nn2cnnc2)cc([N+](=O)[O-])c1	PfM18AAP inh-1 63 | PfM18AAP inh-2 73 | CTSL1 counter inactive
CC(C)Nc1nc(NC(C)C)nc(N(C)N)n1	PfM18AAP inh-1 48.4 | PfM18AAP inh-2 39.7 | CTSL1 counter inactive
O=C(c1ccco1)N1CCN(Cc2ccccc2F)CC1	none
COc1ccc(C(=O)CSc2nnc(-c3ccccn3)n2-c2ccccc2)cc1	none (no result: beta cell repl, PfM18AAP inh-1, Exocytosis inh, ALR H2O2 inh, JMJD2C inh)
Cc1ccc(C(c2sc3ncnn3c2O)N2CCCCC2)cc1 (configuration not stated)	PfM18AAP inh-1 47.0 | PfM18AAP inh-2 inactive | CTSL1 counter inactive
O=C(c1cccc(S(=O)(=O)N2CCc3ccccc3C2)c1)N1CCN(c2ccc(O)cc2)CC1	PfM18AAP inh-1 35.6, ALR H2O2 inh 94.6 | PfM18AAP inh-2 inactive | CTSL1 counter inactive
COC(=O)C[C@@H]1CC[C@@H]2[C@@H](COc3ccc(NC(=O)Nc4ccccc4)cc3C(=O)N2C)O1	none (no result: beta cell repl, PfM18AAP inh-1, Exocytosis inh, ALR H2O2 inh, JMJD2C inh)
COc1cc(C(c2c(C)[nH][nH]c2=O)c2c(C)[nH][nH]c2=O)cc(OC)c1OC	PfM18AAP inh-1 35 | PfM18AAP inh-2 inactive | CTSL1 counter inactive
O=[N+]([O-])c1ccc(N2CCN(c3ccc(O)cc3)CC2)cn1	PfM18AAP inh-1 41 (no result: ALR H2O2 inh) | PfM18AAP inh-2 inactive | CTSL1 counter inactive
Cc1cc2nc(C(C)(C)C)c(Cc3cccc(F)c3)n2c(C)c1Br	none (no result: beta cell repl, PfM18AAP inh-1, ALR H2O2 inh, JMJD2C inh)
O=C(C(=O)N1CCC(CNS(=O)(=O)c2ccc(F)cc2)CC1)c1cc2ccccc2o1	none (no result: beta cell repl, PfM18AAP inh-1, Exocytosis inh, ALR H2O2 inh, JMJD2C inh)
O=C(NNc1ccc(Cl)cc1)c1cccs1	PfM18AAP inh-1 44 | PfM18AAP inh-2 inactive | CTSL1 counter inactive
C[C@@H]1C=CCCO[C@]12C(=O)N(CC1CC1)c1cccc(Br)c12	none (no result: beta cell repl, PfM18AAP inh-1, Exocytosis inh, ALR H2O2 inh, JMJD2C inh)
COc1cc(-c2noc(C)c2C#CC2(N)CCCCC2)cc(OC)c1OC	none
O=C(COC(=O)c1cnccn1)c1ccc([N+](=O)[O-])cc1	PfM18AAP inh-1 39.8 | PfM18AAP inh-2 inactive | CTSL1 counter inactive
O=C(NCCc1ccccc1)OCc1cn(-c2ccc(Cl)cc2)nn1	none (no result: beta cell repl, PfM18AAP inh-1, Exocytosis inh, ALR H2O2 inh, JMJD2C inh)
O=C(Nn1cnnc1)c1ccc(Cl)cc1	PfM18AAP inh-1 42 | PfM18AAP inh-2 inactive | CTSL1 counter inactive
CCOC(=O)[C@]12CCCC3=C1N(CCC3)C(=O)[C@@H](CC(=O)NCc1ccccc1)C2	none (no result: beta cell repl, PfM18AAP inh-1, Exocytosis inh, ALR H2O2 inh, JMJD2C inh)
Cc1c(CCOC(=O)C23CC4CC(CC(C)(C4)C2)C3)sc[n+]1CC(=O)c1ccccc1	none
COc1ccc(/C=N\NC(=O)c2cc(O)c(O)c(O)c2)cc1COc1ccc(C(=O)OCC(C)C)cc1	PfM18AAP inh-1 32 | PfM18AAP inh-2 inactive | CTSL1 counter inactive
CCn1c(CNc2ccccc2Cl)nnc1SCC(=O)NCc1ccccc1	none
CCn1c(C)nc2cc(C(=O)NNC(=O)c3ccc(C)cc3)ccc21	none (no result: PfM18AAP inh-1, ALR H2O2 inh)
Oc1c(C(c2ccc(F)cc2)N2CCc3ccccc3C2)sc2ncnn12 (configuration not stated)	PfM18AAP inh-1 53.3 | PfM18AAP inh-2 inactive | CTSL1 counter inactive
O=C(Cn1cc(C(F)(F)F)ccc1=O)N/N=C/c1ccc(Cl)c(Cl)c1	none
CNC(=S)NNC(=O)c1sccc1C	PfM18AAP inh-1 35 | PfM18AAP inh-2 inactive | CTSL1 counter inactive
Oc1ccc(C(=S)N2CCCC2)cc1	PfM18AAP inh-1 32.8 | PfM18AAP inh-2 inactive | CTSL1 counter inactive
Cc1onc(C(=O)NN)c1C(=O)Nc1ncc(C(F)(F)F)cc1Cl	PfM18AAP inh-1 55 | PfM18AAP inh-2 inactive | CTSL1 counter inactive
CCCc1cn(-c2ccc3c(c2)[C@]2(CC(=O)N(C)C2c2ccccc2)C(=O)N3CC(C)C)nn1 (some centres not stated)	none (no result: beta cell repl, PfM18AAP inh-1, Exocytosis inh, ALR H2O2 inh, JMJD2C inh)
COc1cc(OC)cc(C(=O)NCC(=O)N2CCN(c3ccc(O)cc3)CC2)c1	PfM18AAP inh-1 35.6 | PfM18AAP inh-2 inactive | CTSL1 counter inactive
O=C(c1ccc(CS(=O)(=O)c2ccc(Br)cc2)o1)N1CCN(c2ccccn2)CC1	none
COc1ccc(Cn2cc(CN3[C@@H](C)COc4cc(Br)ccc4S3(=O)=O)nn2)cc1	none (no result: beta cell repl, PfM18AAP inh-1, Exocytosis inh, ALR H2O2 inh, JMJD2C inh)
COc1ccc(C(=O)Nn2cnnc2)cc1OC	PfM18AAP inh-1 43 | PfM18AAP inh-2 inactive | CTSL1 counter inactive
Cc1ccc(C2CCC3(CCC(=O)N3CCOC(=O)Nc3ccc(Br)cc3)CC2)cc1 (configuration not stated)	none (no result: beta cell repl, PfM18AAP inh-1, Exocytosis inh, ALR H2O2 inh, JMJD2C inh)
CCOC(=O)N1CCN(c2ccc(O)cc2)CC1	PfM18AAP inh-1 38.8, ALR H2O2 inh 99.1 | PfM18AAP inh-2 inactive | CTSL1 counter inactive
O=C(CCc1ccccc1)OCC(=O)c1ccc([N+](=O)[O-])cc1	PfM18AAP inh-1 46.2 | PfM18AAP inh-2 inactive | CTSL1 counter inactive
COc1ccc(/C=N\NC(=O)c2cc(O)c(O)c(O)c2)cc1CN1CCN(c2ccc(F)cc2)CC1	PfM18AAP inh-1 38 (no result: beta cell repl) | PfM18AAP inh-2 inactive | CTSL1 counter inactive
O=C(CSc1cn[nH]n1)Nc1cccc(C(=O)O)c1	PfM18AAP inh-1 54 (no result: ALR H2O2 inh) | PfM18AAP inh-2 inactive | CTSL1 counter inactive

Compound activity deposited in PubChem by several laboratories.
